# Measurements: PubChem BioAssay (NCATS)
# Results filed as inconclusive are left out. Where a call stands in place of a potency, no number is given. Calls of active or inactive are those of the source. The call rests on the fitted dose curve; in most records, active means well fitted cell-killing curve with a large enough effect; inconclusive means small, poorly fitted or top-dose-only effect, or effect the other way; inactive means no such curve, though single readings can be large or run the other way.
# Experiment: qHTS assay to identify small molecule inhibitors of chordoma cells - UCH-1 (AID 1259355); further: nearly all actives have a fitted effect of over 55% in size
# Conditions: UCH-1 chordoma viability, CellTiter-Glo, 48 h, combination; series mostly up to 46.1 µM
# Source text: NIH Chemical Genomics Center [NCGC]
# Chordoma is a rare and slow growing tumor that can occur anywhere along the spine, from the base of the skull to the tailbone. Current treatment options for chordoma is surgery and radiation therapy for those who are not candidates for surgery. But chordomas tend to return in the same location or surrounding areas of the original tumor after surgery and/or radiation. Chemotherapy can slow down the progression of the tumor. As chordoma is slow growing, the general cytotoxic agents that kill fast growing cells are ineffective, and some patients have been reported to respond to molecularly targeted drugs.
# NCATS Pharmaceutical Collection (NPC) containing approximately 3000 clinically approved and investigational drugs were used to screen at 15 concentrations in a chordoma cell lines, UCH-1, to identify small molecule compounds that can inhibit chordoma cell growth.
# NCGC Assay Protocol Summary:
# Human chordoma cell line UCH-1 was dispensed at 800 per well in 4uL of culture medium into white solid bottom 1536-well plates (Corning Life Sciences, Corning, NY) using a Multidrop Combi (Thermo Scientific, Waltham, MA) dispenser. The assay plates were incubated at 37 C and 5% CO2 for an overnight, and then 23nL of compounds dissolved in DMSO and positive control were transferred using a Pintool station (Wako, San Diego, CA). Compound treatment was followed by the addition of 1uL of the combination compounds (1uM Auranofin, 500nM each of Camptothecin, Doxorubicin, Rubitecan, and Topotecan) and assay medium to each well of the assay plates using Flying Reagent Dispenser (FRD, Aurora Discovery, San Diego, CA). The assay plates were incubated at 37 C and 5% CO2 for 48hr. Then 5uL of CellTiter-Glo reagent (Promega Corporation, Madison, WI) was added to each well of the assay plates using FRD. After 30min incubation at room temperature, the luminescence signal was quantified using a ViewLux plate reader (PerkinElmer, Shelton, CT).
# Potency means the concentration at half of the fitted maximal effect.
row,Structure (SMILES),Potency
1,C[C@]12C=CC(=O)C=C1CC[C@@H]1[C@@H]2CC[C@@]2(C)[C@H]1CC[C@]2(C)O,inactive
2,Oc1c(Br)cc(Br)cc1Br,inactive
3,CN1C[C@@H](NS(=O)(=O)N(C)C)C[C@@H]2c3cccc4c3c(cn4C)C[C@H]21,inactive
4,COP(=O)(OC)C(O)C(Cl)(Cl)Cl (stereo not given),inactive
5,O=C(NC(=O)c1c(F)cccc1F)Nc1cc(Cl)c(OC(F)(F)C(F)C(F)(F)F)cc1Cl (stereo not given),inactive
6,CN1C(=O)[C@@H](NC(=O)c2cc3ccccc3[nH]2)N=C(c2ccccc2)c2ccccc21,inactive
7,CC(Cc1ccccc1)NCc1ccccc1Cl (stereo not given),inactive
8,CCN(Cc1ccc(Cl)nc1)/C(=C/[N+](=O)[O-])NC,inactive
9,CCN(CC)CCOC(=O)C(C)(c1ccccc1)c1ccccc1,inactive
10,COc1ccc(C(=O)N2CCCC2=O)cc1,inactive
11,c1cc2c(c(N3CCNCC3)c1)OCCO2,inactive
12,C=CCOC(Cn1ccnc1)c1ccc(Cl)cc1Cl (stereo not given),inactive
13,CC[C@]1(O)CC[C@H]2[C@@H]3CCC4=CCCC[C@@H]4[C@H]3CC[C@@]21C,inactive
14,O=C1NCN(c2ccccc2)C12CCN(CCCOc1ccc(F)cc1)CC2,inactive
15,CCOC(=O)c1cncn1C(C)c1ccccc1 (stereo not given),inactive
16,NCc1cccnc1,inactive
17,C[N+]1(C)[C@@H]2CC[C@H]1CC(OC(=O)C(CO)c1ccccc1)C2 (stereo not given in full),inactive
18,CCNc1nc(Cl)nc(NCC)n1,inactive
19,C[C@H](N)[C@H](O)c1ccc(O)c(O)c1,inactive
20,CC1=C2[C@H]3OC(=O)[C@@H](C)[C@@H]3CC[C@@]2(C)C=CC1=O,inactive

row,Structure (SMILES),Potency
1,C#C[C@]1(O)CC[C@H]2[C@@H]3CCC4=CC(=O)CCC4=C3C=C[C@@]21CC,inactive
2,CNC(=O)Oc1cccc2ccccc12,inactive
3,C[N+](C)(C)CCOC(=O)C(O)(c1ccccc1)c1ccccc1,inactive
4,CC(C)[N+](C)(CCC(C(N)=O)(c1ccccc1)c1ccccc1)C(C)C,inactive
5,O=C(O)c1nn(Cc2ccc(Cl)cc2Cl)c2ccccc12,inactive
6,CC(C)C(Br)C(=O)NC(N)=O (stereo not given),inactive
7,CC(C)(C)OC(=O)c1ncn2c1[C@@H]1CCCN1C(=O)c1c(Br)cccc1-2,inactive
8,C[C@@H]1O[C@@H](O[C@@H]2C=C3CC[C@@H]4[C@H](CC[C@]5(C)[C@@H](c6ccc(=O)oc6)CC[C@]45O)[C@@]3(C)CC2)[C@H](O)[C@H](O)[C@H]1O,0.1 µM (active)
9,O=c1n(Cl)c(=O)n(Cl)c(=O)n1Cl,inactive
10,CCC1(c2ccccc2)CCC(=O)NC1=O (stereo not given),inactive
11,C[C@]12CC[C@H]3[C@@H](CC=C4C[C@@H](O)CC[C@@]43C)[C@@H]1CC[C@@H]2O,inactive
12,C[N+]1(CCC(C(N)=O)(c2ccccc2)c2ccccc2)CCCCC1,inactive
13,CC(C)NCC(O)c1ccc(N)c(C#N)c1 (stereo not given),inactive
14,Cc1c(Cl)c(=O)oc2cc(OP(=O)(OCCCl)OCCCl)ccc12,inactive
15,C[C@]12Cc3nonc3C[C@@H]1CC[C@@H]1[C@@H]2CC[C@@]2(C)[C@H]1CC[C@]2(C)O,inactive
16,C[C@H]1C(=O)O[C@@H]2CCN3CC=C(COC(=O)[C@](C)(O)[C@]1(C)O)[C@H]23,inactive
17,COc1cc(N)c(Cl)cc1C(=O)NC1CN2CCC1CC2 (stereo not given),inactive
18,CCS(=O)(=O)C(C)(C)S(=O)(=O)CC,inactive
19,COP(=S)(OC)Oc1ccc(Sc2ccc(OP(=S)(OC)OC)cc2)cc1,inactive
20,CCC1(CC)C(=O)NC(=O)NC1=O,inactive
